Screening results deposited in PubChem by Johns Hopkins Ion Channel Center.
Sampled rows, rich in hits. Any-hit rate of the full collection: about 2.3%.
CHT block = inhibits the human high affinity choline transporter; CHT-expressing cells, membrane potential dye, choline response; stronger effect = lower value; Q9GZV3; B-score at 10 µM; 310,000 compounds, 0.86% hits;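 active means B-score over 3 SD under the library average, and starting fluorescence ratio not unusually high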;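 further: choline stimulus applied at its EC90 after an EC20 pre-addition; B-score computed on integrated fluorescence ratio after choline addition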
Target sequence (Q9GZV3 whole entry, looked up): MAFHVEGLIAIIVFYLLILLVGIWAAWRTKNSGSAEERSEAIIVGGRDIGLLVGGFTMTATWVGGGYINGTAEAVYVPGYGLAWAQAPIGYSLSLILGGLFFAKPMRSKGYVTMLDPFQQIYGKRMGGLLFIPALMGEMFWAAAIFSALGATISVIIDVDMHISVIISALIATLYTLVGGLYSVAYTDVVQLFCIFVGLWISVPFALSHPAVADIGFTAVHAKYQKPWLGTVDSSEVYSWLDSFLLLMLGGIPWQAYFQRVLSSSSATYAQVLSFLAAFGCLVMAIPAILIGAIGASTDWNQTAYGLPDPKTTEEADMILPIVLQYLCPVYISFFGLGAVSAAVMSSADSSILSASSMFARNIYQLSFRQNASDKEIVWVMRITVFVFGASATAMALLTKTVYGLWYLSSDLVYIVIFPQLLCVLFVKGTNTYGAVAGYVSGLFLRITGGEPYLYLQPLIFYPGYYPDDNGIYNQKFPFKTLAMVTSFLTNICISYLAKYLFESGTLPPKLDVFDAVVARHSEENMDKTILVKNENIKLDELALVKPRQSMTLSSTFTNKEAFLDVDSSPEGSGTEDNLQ
TMEM16A inh = blocks the mouse calcium-activated chloride channel TMEM16A. HEK293 TMEM16A/YFP iodide influx fluorescence, ionomycin. normalized B-score (activity score, 25-100; higher = stronger inhibition) at 10 µM. 310,000 compounds, 1.2% hits. AID 588511;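 active means ratio plate-corrected score three or more library SD toward inhibition, starting fluorescence score within five deviations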;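 further: score derived from kinetic fluorescence span divided by baseline fluorescence per well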
CHT PAM = human CHT allosteric activation; Q9GZV3; CHT-expressing cells, membrane potential dye, choline EC20; stronger effect = higher value; LV-AA mutant CHT in HEK293 cells; B-score at 10 µM; 310,000 compounds, 0.49% hits; AID 488977;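 active means initial fluorescence not abnormally high and integrated response B-score, plate-corrected, over 3 SD above library mean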
ANO1 activ = mouse TMEM16A channel activation, primary screen. Q8BHY3. HEK293 TMEM16A/YFP-H148Q/I152L, iodide quench fluorescence; stronger effect = lower value. B-score at 10 µM. 340,000 compounds, 0.3% hits;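 active means fluorescence-ratio B-score plate-corrected deviation score at least 3 library SD below zero, with starting fluorescence score within 5 deviations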;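 further: channel opened by trigger with iodide after compound preincubation; score built on the fluorescence ratio of max minus min over baseline; more negative score means more quench and so TMEM16A activation or potentiation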
CHT activ conf = confirmation of human choline transporter (CHT) activators; shares compounds with CHT PAM; CHT-expressing cells, membrane potential dye fluorescence (FDSS); % of choline EC20–EC90 response window; HEK293 expressing CHT LV-AA mutant; choline added at its EC20; AID 504833; activation, % at 10 µM; 2,500 compounds, 91% hits;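 active means primary screen active, with duplicate mean activation above negative control mean plus 3 SD, cut at about 11% in these data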
HEK293 MP dye = CHT activator counter-screen hit in parental HEK293 cells; shares compounds with CHT PAM; 2,500 compounds, 62% hits; ratio readout change at 10 µM, hits read low; membrane potential dye fluorescence (FDSS); measured after EC20 choline addition;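 active means duplicate-averaged ratio beyond 3 SD from buffer wells, up or down, though filed actives are nearly all decreases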
Starred values were filed as active, the others as inactive; i = inactive; · = not tested or not shown; ! = repeats disagree.

SMILES	CHT block	TMEM16A inh	CHT PAM	ANO1 activ	CHT activ conf	HEK293 MP dye
O=C(Nc1ccccc1Oc1cccnc1)C1CCCN(Cc2ccccc2O)C1 (stereo not given)	i	i	i	i	·	·
CN(CC(=O)Nc1ccc(F)c(F)c1F)C(=O)c1cc(-c2ccncc2)nc2ccccc12	i	i	i	i	40*	i
CC1CCN(CCCNc2cc(NCCO)c([N+](=O)[O-])c3nonc23)CC1	i	i	i	i	31*	-62*
N=C1/C(=C\c2ccc(OC(=O)c3ccco3)cc2)C(=O)N=C2SC=NN12	·	·	·	i	·	·
Cc1ccnc2nc(C(=O)NC3=NCCS3)nn12	i	i	i	i	·	·
CCOc1ccc(NC2=C(OC)C(=O)c3ccccc3C2=O)cc1	i	i	i	i	14*	-67*
O=C(OCC(=O)N1CCN(C(=O)COC(=O)c2ccc(O)cc2O)CC1)c1ccc(O)cc1O	i	i	i	i	·	·
O=C(N/N=C/c1ccc2cccnc2c1)c1ccco1	i	i	i	i	37*	i
CCCn1c(SCc2ccc(C(=O)OC)o2)nc2ccccc2c1=O	i	i	6.7*	i	48*	i
CCc1nnc(NS(=O)(=O)c2ccc(NC(=O)c3cc(Cl)ccc3[N+](=O)[O-])cc2)s1	i	i	i	i	·	·
COc1ccccc1OCC(=O)Nc1ccc2c(c1)n(C)c(=O)n2C	i	i	6.6*	i	63*	-53*
COc1c2occc2c(OC)c2c(=O)cc(C)oc12	i	i	i	i	34*	-38*
COc1cc(OC)c(-c2nc(-c3ccncc3)no2)cc1OC	i	i	i	i	45*	-43*
CCN(CCn1cccn1)C(=O)CC1C(=O)NCCN1CCc1ccccc1 (stereo not given)	i	i	i	i	·	·
CCN(CC)CCNc1nc2c(c(=O)n(C)c(=O)n2C)n1C/C=C(/C)Cl	i	i	i	i	68*	-42*
COc1ccccc1OCC(O)Cn1c(=N)n(CCN2CCCCC2)c2ccccc21 (stereo not given)	i	i	i	i	·	·
COc1ccc(C(O)c2nccc3cc(OC)c(OC)cc23)cc1OC (stereo not given)	i	i	9.2*	i	59*	-74*
COc1ccc(OC)c2c(C)cc(NCCN3CCOCC3)nc12	i	i	9.2*	i	65*	-60*
O=C(C1CC1)N1N=C(c2ccccc2)CC1(O)C(F)(F)C(F)(F)F (stereo not given)	i	i	i	i	·	·
O=C1c2cccc3cccc(c23)C(=O)N1CCN1CCN(CC(O)COc2ccccc2)CC1 (stereo not given)	i	i	i	i	-1	i
Cc1cc(C)nc(NC(=O)c2cnc3sccn3c2=O)n1	i	i	9.1*	i	52*	-51*
Cc1cc(Cl)ccc1OC(C)C(=O)NCCc1ccc2c(c1)OCCO2 (stereo not given)	i	i	i	i	9	i
O=C(N/N=C/c1ccc(OCc2ccccc2)cc1)c1ccco1	i	i	i	i	·	·
COc1ccc(Nc2ccc3c(c2)=NC2(CCCCC2)[N+]=3[O-])cc1	i	i	7.2*	i	51*	-73*
COc1cccc(N2CCN(C(=O)c3ccc(CS(=O)c4ccccc4Cl)o3)CC2)c1 (stereo not given)	i	i	i	i	50*	i
SMILES	CHT block	TMEM16A inh	CHT PAM	ANO1 activ	CHT activ conf	HEK293 MP dye
COc1ccc(C(=O)Nc2ccncc2)cc1[N+](=O)[O-]	i	i	i	i	·	·
CCN(CC)Cc1cc(Nc2ccnc3cc(Cl)ccc23)ccc1O	i	i	7.5*!	i	48*	-52*
Cn1ccc2cc(-c3csc(N4CCC(C(N)=O)CC4)n3)ccc21	·	·	·	i	·	·
COc1ccc(C(=O)Nc2ccccc2C(=O)N2CCOCC2)cc1	i	i	i	i	·	·
CC(=O)c1ccc(NC(=O)C(C)O/N=C(\N)c2ccccc2)cc1 (stereo not given)	·	·	·	i	·	·
COc1ccc(SC[C@H](Cc2ccccc2)N2CC[C@@H](C(C)(C)C)CCC2=O)cc1	·	·	·	i	·	·
Cc1cccc(-c2nc(CN3CCCC(C(=O)NC4CCCCCC4)C3)c(C)o2)c1 (stereo not given)	i	i	i	i	·	·
CC(C)(C)N(CC(=O)NC1CCCCC1)C(=O)CS(=O)CC(=O)Nc1ccc(F)cc1 (stereo not given)	i	i	i	i	·	·
CN(Cc1ccccc1)c1ncnc2ccc(Br)cc12	i	i	i	i	·	·
CCC1=C(CC2NCCc3ccccc32)CC2c3cc(OC)c(OC)cc3CCN2C1 (stereo not given)	·	·	·	i	·	·
COCCN(C(=S)Nc1ccc(OC)cc1)C(C)c1cccs1 (stereo not given)	i	i	8.1*	i	6	i
O=[N+]([O-])c1cccc(/C=N/Nc2nccnc2Cl)c1	i	i	6.2*	i	41*	-37*
CCN(CC)CCNc1ccnc2cc(Cl)ccc12	i	i	7.4*	i	51*	-84*
N=c1n(CCN2CCCC2)c2ccccc2n1CC(O)c1ccco1 (stereo not given)	i	i	i	i	38*	-25*
CCC1CCCCN1CC(O)Cn1c2ccccc2n2c(=O)cc(C)c(C#N)c12 (stereo not given)	i	i	7.7*	i	39*	-28*
N=c1c2c(n(Cc3ccc(F)cc3)c3c1CCC3)CCCC2	i	i	i	i	·	·
Cc1cnccc1CN(C)C(=O)CC1C(=O)NCCN1CC1CCCCC1 (stereo not given)	i	i	7.7*	i	0	i
CCN(CC)S(=O)(=O)c1cc(C(=O)Nc2cc(S(=O)(=O)N3CCOCC3)ccc2N2CCN(C)CC2)ccc1C	·	·	·	i	·	·
COc1ccc(-c2c(-c3cc(OC)cc(OC)c3)n(C)c3ccc(-c4cc(F)cc(OC)c4)cc23)cc1	·	·	·	i	·	·
CC(C)(C)c1ccc(C2=CC(c3ccccc3F)n3ncnc3N2)cc1 (stereo not given)	i	i	i	i	·	·
CN1CCN(c2nc(-c3ccc(Cl)c(Cl)c3)nc3ccccc23)CC1	i	i	i	i	·	·
O=C(CCCN1CCC(O)(c2ccc(Br)cc2)CC1)c1ccc(F)cc1	i	i	i	i	60*	i
O=[N+]([O-])c1ccc2nc(-c3cccnc3)[nH]c2c1	i	i	i	i	52*	-54*
COc1ccc(C(=O)C[n+]2ccccc2/C=N/O)cc1	i	i	i	i	19*	-25*
Cc1c(C)c2ccc(OCc3ccc(C(=O)O)o3)c(C)c2oc1=O	i	i	7.8*	i	30*	-40*
